In the library only some 4.2% were active in any assay of this set; here they are far more common.
SW480 rereplic – DNA re-replication induction in SW480 cells. AID 624297. Potency, µM (doses to about 46.1 µM), for inactives: top-dose re-replication activation, most hits filed as activators. SW480 DNA re-replication, Hoechst DNA content imaging, 48 h. 1.8% of 340,000 active; also: % of control where 0% means no effect; nearly all actives have a fitted effect of over 55% in size
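250 cells/well; 23 nL cpd via pin tool; 48 hr, 37 C, 5% CO2; Hoechst 40 min; imager read of total nuclear intensity, ex 405/em 500-530 nm.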
a7 integrin act – activates integrin-mediated alleviation for muscular dystrophy; alpha7betagal myoblasts, beta-gal FDG fluorescence, 48 h; Potency, µM (top dose mostly 38.3 µM), for the others: at the highest dose activation, usual class: activators; 0.064% of 350,000 active;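 also: 100% = response of the positive control SU9516; nearly all actives have a fitted effect of over 60% in size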
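alpha7betagal+/- myoblasts (passage 13, 250/well) treated 48 h at 37C with compounds at 1:260 dilution of DMSO stock. Lysed, then beta-galactosidase activity read as FDG fluorescence (ex 480/em 540) after 30 min, with pre-read for autofluorescence.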
Mito fusion act – blocks mitochondrial division or promotes mitochondrial fusion | S. cerevisiae fusion-defective mutant growth rescue, CellTiterGlo 48 h | Potency, µM (top dose mostly 46.1 µM), for the others: top-dose growth rescue (activation), most hits filed as activators | 0.23% of 320,000 active | AID 485298; also: % of control where 0% means no effect; nearly all actives have a fitted effect of over 45% in size
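Temperature-sensitive fusion-defective S. cerevisiae (e.g. fzo1-1, mgm1-5) were grown with compound in YPEG medium (3% ethanol, 3% glycerol) for 48 hours at 37C. Growth rescue was measured as viability by CellTiterGlo luminescence after 10 minutes at ambient.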
AT treatment – candidate therapy for ataxia-telangiectasia. F2112 A-T fibroblasts, KAP-1 phosphorylation AlphaLISA; neocarzinostatin DNA damage 30 min before lysis. Potency, µM (series often up to 57.5 µM), inactives show at the highest dose activation, usual class: activators. 0.19% of 320,000 active; also: % of control where 0% means no effect; nearly all actives have a fitted effect of over 45% in size
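hTERT-immortalized A-T patient fibroblasts (F2112), 500 cells/well in OPTI-MEM, 1% FBS, got compounds for 60 min, then NCS for 30 min at 37C. Lysates were then assayed for phospho-KAP-1 by AlphaLISA (anti-pKAP1 donor, anti-KAP1 acceptor beads), 6 hr at 25C.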
MCF10A rereplic – inducers of DNA re-replication in MCF 10A breast cells. Potency, µM (series often up to 46.1 µM), for the others: top-dose activity, positive = re-replication, actives largely listed as activators. MCF 10A DNA re-replication, Hoechst nuclear intensity, 48 h. 2.9% of 350,000 active; also: % of control where 0% means no effect; nearly all actives have a fitted effect of over 50% in size
* marks the source's active call; other numbers are inactive results; ? = inconclusive; nt = no result given; ! = not confirmed by another sample; [ ] = dose if it differs, or a comment. Calls follow the shape of the dose curve; as a rule, active = well fitted activation curve with a large enough effect; inconclusive = small, poorly fitted or top-dose-only effect; inactive = no such curve, though single readings can be large or run the other way. Potency is read from the fitted curve at half-maximal effect.

SMILES	SW480 rereplic	a7 integrin act	Mito fusion act	AT treatment	MCF10A rereplic
CCOC(=O)c1c(-c2ccccc2)csc1NC(=O)/C(C#N)=C\c1ccc(O)c(OC)c1	?	2%	nt	nt	2.3µM*
O=C(Nc1cccc2c1CCCC2)c1ccccc1Br	2%[9.22 µM]	25%	1%	5%	1%
OCCN(CCO)c1nc(N2CCCCC2)c2nc(N(CCO)CCO)nc(N3CCCCC3)c2n1	12µM*!	nt	?	32µM*	7µM*
N=c1c2c(-c3ccccc3)c(-c3ccccc3)oc2ncn1CCCN1CCOCC1	?	-31%	0%	-5%	12µM*
CCCCNc1ncnc2c1cnn2-c1ccccc1	6.5µM*	-8%	-1%	13%	?
COC(=O)/C(=C/c1cccnc1)NC(=O)c1ccccc1	-7%	-1%	-1%	0%	-10%
O=C(Nc1ccc(Oc2ccccc2)nc1)C1CCN(Cc2ccco2)CC1	6%	-22%	0%	6%	6%
O=C1CN(CCN2CC(=O)N(Cc3ccccc3)C(=O)C2)CC(=O)N1Cc1ccccc1	nt	2%	nt	nt	nt
COCCOC(=O)N/C=C\c1nc2ccccc2c(=O)[nH]1	16µM*	11%	0%	3%	?
CCCC(=O)C1=C(O)C(c2cccc(Oc3ccccc3)c2)CCC1=O (stereo not given)	?	8%	-14%	-2%	-3%
COc1cc(S(=O)(=O)N2CCN(Cc3ccccc3)CC2)ccc1Br	?	-5%	5%	2%	10µM*
CCN(Cc1ccccc1)C(=O)CSc1ncn[nH]1	-1%	-9%	-3%	5%	4%
O=c1c(OCc2ccccc2)cccn1Cc1ccccc1	nt	-11%	nt	nt	nt
CC(Sc1nc(-c2ccc(F)cc2)cs1)C(=O)N1c2ccccc2CC1C (stereo not given)	?	2%	11%	5%	21µM*
Clc1ccc(Cn2ncc3c(NCc4ccccc4)ncnc32)cc1	?	-21%	18%	3%	6.5µM*
CS(=O)(=O)N1CCCC(C(=O)NC2CCCCCCC2)C1 (stereo not given)	13%	-19%	-3%	1%	23µM*
O=C(Oc1c(CN2CCOCC2)cc(Cl)c2cccnc12)c1ccccc1	8.2µM*	-46%	4%	-1%	?
c1coc(-c2nnc(-c3ccco3)nn2)c1	4µM*	-75%	-25%	2%	-16%
CCC(=O)Oc1oc(-c2ccccc2)nc1C=Nc1ccccc1OC	?	-21%	-2%	1%	18µM*
CN(Cc1ccc(C(C)(C)C)cc1)Cc1cccc2ccccc12	-13%	nt	nt	nt	?
O=C(Nc1ncc2c(n1)CC(c1ccccc1)CC2=O)c1ccco1 (stereo not given)	2%	-20%	-9%	-2%	1%
CCN(CC)c1nc(N)c2c(N)nc3c(c2c1C#N)CC(c1ccccc1)O3 (stereo not given)	?	5%	15%	12%	21µM*
Cc1ccc(C(C)C)c(OCC(O)CN(C)Cc2ccccc2)c1 (stereo not given)	21µM*	-62%	-39%	2%	?
CCCCCCSc1cccc(-c2nc3cc(C)ccn3c2NCc2ccccc2)c1	-6%	-29%	8%	20µM*	?
Cc1ccc(-c2csc(/C(C#N)=C/Nc3ccc4c(c3)OCCO4)n2)cc1	?	-15%	-1%	7%	3.7µM*
SMILES	SW480 rereplic	a7 integrin act	Mito fusion act	AT treatment	MCF10A rereplic
Cc1noc(C)c1S(=O)(=O)Nc1ccc2c(c1)C(=O)N([C@H](C)CO)C[C@H](C)[C@@H](CN(C)C(=O)Nc1ccc3c(c1)OCO3)O2	?	38%	nt	6%	-1%
Cc1c(CN2CCc3c([nH]c4ccccc34)C2C2CCCCC2)cnn1C (stereo not given)	6%	-21%	-2%	13%	18µM*
O=C1OCCN1C(=O)[C@H]1[C@H](c2ccc(Cl)cc2)C(c2ccccc2)=NN1c1ccccc1	?	3%	nt	9%	?
O=C(NC12CC3CC(CC(C3)C1)C2)c1ccc(-c2ccccc2Cl)o1	9%	27%	-12%	3%	16µM*
Cc1cc(C)c2c(N)c(C(=O)N/N=C/c3ccccc3)sc2n1	13µM*	-15%	6%	9%	9.2µM*
O=C(NC1CCCCC1)N(c1ccccc1)c1nnc(-c2cccc([N+](=O)[O-])c2)s1	nt	5%	nt	nt	nt
COCCCNC(=O)CSc1c2c(nc3ccc(Cl)cc13)CCCC2	0%	-33%	-6%	3%	23µM*

Screening results (PubChem BioAssay)
